The values below come from the supplement of paper PMC10338343.

± gives the standard deviation.
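Also: 1 nM active piRISC with 0.1 nM target library at 33 °C single turnover.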

One assay relates to MILI (PIWIL2) piRISC loaded with L1MC piRNA (26 nt). The assay is described as follows: pre-steady-state target cleavage rate (min^-1); guide: L1MC piRNA 5'p-UAACUAAAUACUAUGCAAGCUGUAGG; MIWI and MILI are mouse PIWI proteins and EfPiwi is from a freshwater sponge; tags in brackets are library labels; higher = faster piRNA-guided slicing of the target. Conditions: auxiliary factor: 500 nM mouse GTSF1. The gist of the method:
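In HEPES–potassium acetate buffer at 33 °C, […] transcribed, DNA-blocked target RNA library was mixed with 1 nM active affinity-purified piRISC carrying one synthetic guide, with or without 500 nM GTSF1 partner protein, for 0–8 or 0–960 min. Uncleaved targets were sequenced and normalised to depth and to weakly complementary targets; three trials were pooled and k3 was capped at 0.0001 min^-1. The pre-steady-state cleavage rate followed from a burst-and-steady-state fit.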
Consider UCCUGGAUGUCCUUGCAUAGUUAAUAGUUA, for which the “pre-steady-state target cleavage rate” value turned out to be 0.00959 ± 0.0043. On the same count and under the same terms, for UCCUGGUACAGCUUGCAUAGUAAAUUCAAA the value was 0.0147 ± 0.0074; for UCCUGGAUGAGCUUGCAUAGUAUUUUCUUA, 0.0122 ± 0.0069; for UCCUCCUACAGCUUGCAUAGUAUGUAGUUA, 0.041 ± 0.015. Still for that read-out and setting: the figure for UCCUGGAUGAGCUUGCAUAGUAUUUGUUA is 0.118 ± 0.028; for UCCUGGAACAGCUUGCAUACUAUUUUCAAA it is 0.0161 ± 0.0061.

Regarding UCCUGGAACAGCAAGCAUAGUAUUUACAAA, the “pre-steady-state target cleavage rate” value amounted to 0.148 ± 0.034.

For the sequence UCCUGGUACAGCUUGCUAAGUAUUUAGAAA, the “pre-steady-state target cleavage rate” value was 0.0132 ± 0.0056. With UCCUGGAUGUCCUUGGUUAGUAUUUAGUAA, the “pre-steady-state target cleavage rate” value worked out at 0.0915 ± 0.022.

For UCCUGGAUGUCGUUGCAUAGUAUUUAGAUUA, the “pre-steady-state target cleavage rate” value came out at 0.0205 ± 0.0091. The same measure, in the same setting: the figure for UCCUGGAUGUGCUUGCAUAGUAUUUUGAAA is 0.00858 ± 0.0064. Still for that read-out and setting: the figure for UCCUGGAUGUCCUUGCAUAGUAUUUAGUGUA is 0.0384 ± 0.012; for UCCUCCUAGAGCUUGCAUAGUAUUUACUUA it is 0.146 ± 0.03; for UCCUCCUACAGCUUGCAUUGUAUUUAGAAA it is 0.0778 ± 0.019. On the same count and under the same terms, for UCCUGGAUGUCGAACGUUGAGUAUUUAGUUA the value was < 0.0001; for “UCCUGGAUGUCCUUGCAUAGUAUUAUCAAA [g7:g19:cont:t1A]”, 0.0222 ± 0.0094. As to UCCUGGAUGUGCUUGCAUAGUAUAAAGUAA, the “pre-steady-state target cleavage rate” value worked out at 0.0114 ± 0.0059.

For UCCUGCUACAGCUACCAUAGUAUUUAGUAA, the “pre-steady-state target cleavage rate” value came out at 0.158 ± 0.029. On the same count and under the same terms, the figure for UCCUGGAUGACCUUGCAUAGAAUUUAGUUA is 0.023 ± 0.012.

On to UCCUCCUACAGCUUGCAUAGUUAAUUCAAA, for which the “pre-steady-state target cleavage rate” value amounted to 0.0506 ± 0.016. Same read-out and setting: for UCCUGGAUGUCGAAGACAUAGUAUUUAGUUA the value was 0.0117 ± 0.0056. The same measure, in the same setting: for UCCUGGAUGUGCUUGCAUAGUAUUUUCUUA the value was 0.00861 ± 0.005; for UCCUGGAACAGCAUGCAUAGUAUUUACUUA, 0.221 ± 0.034; for UCCUGGAUCAGCUUGCAUAGUAUUAACAAA, 0.0885 ± 0.022.

Turning to UCCUGGAACAGCUUGCAAAGUAUUUACAAA, the “pre-steady-state target cleavage rate” value is 0.0328 ± 0.01. Turning to UCCUGCUACAGCAACCAUAGUAUUUAGUUA, the “pre-steady-state target cleavage rate” value is 0.305 ± 0.04. The same measure, in the same setting: the figure for UCCUGGAUCAGCUUGCAUAGCUAUUUAGUUA is 0.00402 ± 0.004; for UCCUGGAUCAGCUUGCAUAGUAUAAACAAA it is 0.0772 ± 0.019. Still for that read-out and setting: the figure for UCCUGGAUGUGCUUGCAUAGUAUUUUGUAA is 0.00939 ± 0.0045; for UCCUGGAUCAGCUUGCAUAGUAUUUUGUAA it is 0.0574 ± 0.016; for UCCUGGAUGUGCUUGCAAUAGUAUUUAGUUA it is 0.00398 ± 0.0037. On the same count and under the same terms, for UCCUGGUACAGCUUGCAUAGUAUUUAGAAA the value was 0.162 ± 0.03.

Turning to UCCUGGAACAGCUUGCAUAGCUAUUUAGUUA, the “pre-steady-state target cleavage rate” value came to 0.00904 ± 0.0044. Still for that read-out and setting: the figure for UCCUGGAUGUCGAAGCAUAGUAUUUGAGUUA is 0.0579 ± 0.012; for UCCUGGAUGUCCUUGCAUAAUAUUUAGUUA it is 0.0892 ± 0.015.

The assay is the same for the next values; noted with them: auxiliary factor: none (no GTSF1).
Regarding UCCUGGAUCAGCUUCCAUAGUAUUAAGUUA, the “pre-steady-state target cleavage rate” value is < 0.0001.

Regarding UCCUGGAUGUCGUUGCAUAGGUAUUUAGUUA, the “pre-steady-state target cleavage rate” value is 0.00509 ± 0.0029. The same measure, in the same setting: for UCCUGGAUGUCGUUGCAUAGUUAUUAGUUA the value was 0.00364 ± 0.0031; for UCCUGGAUGUCGAACGUAAGUAUUUAGUAUA, < 0.0001; for UCCUGGAUGUCGUUGCAUACAAUUUAGUUA, 0.00319 ± 0.0024.
